From PubChem BioAssay AID2685 (National Center for Advancing Translational Sciences (NCATS), 2010)
Hit rate of the full screen: of about 320,000 compounds, about 2,100 (0.66%) were called active. Roughly 53% stayed inconclusive and do not appear here. Calls come from the whole dose curve; as a rule, active = well fitted inhibition curve with a large enough effect in the signal ratio, with a control signal flat (not every such curve was filed as active); inconclusive = small, poorly fitted or top-dose-only effect, or effect the other way, or a change in a side signal; inactive = flat fitted curve, though single readings scatter; the % refers to the signal ratio. The sample as a whole holds a higher share of actives than the screen did.

Test: qHTS Assay for Lipid Storage Modulators in Drosophila S3 Cells;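 for cell number change: cells counted by Cell Tracker Red CMTPX staining in the red channel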; for lipid storage change, negative = inhibition: % is set by controls: 0 for no effect and ±100 for the full control effect
Conditions: BODIPY lipid droplet fluorescence, 18-24 h, cells fed with added oleic acid; cell number change: measured here: cell count max response; series mostly up to 46.1 µM; lipid storage change, negative = inhibition: at the top concentration
Procedure, shortened: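 Drosophila S3 cells loaded with oleic acid (400 uM, as added) and compounds at several concentrations; lipid droplets imaged by 488-nm laser-scanning cytometry, 500–530 nm intensity and object ratio to cell channel. Percent activity normalized to 20 uM Triacsin C.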
Potency is the fitted concentration of half-maximal effect.

| SMILES | lipid storage change, negative = inhibition | cell number change [%] | Potency | outcome |
| --- | --- | --- | --- | --- |
| C=CCNC(=O)NC(=O)COC(=O)/C(C#N)=C/c1cc(C)n(CC(C)C)c1C |  | 19.6 |  | inactive |
| CCN1C(=O)[C@H]2[C@@H](c3ccc(-c4ccccc4)cc3)N3CCCC[C@@]3(C(=O)OC)[C@H]2C1=O | 13.3% (inactive) |  |  |  |
| O=C(c1ccc(CS(=O)c2cccc(Cl)c2)o1)N1CCCCCC1 (stereo unspecified) |  | -0.885 |  | inactive |
| N#CC1(NC(=O)COc2ccc(S(=O)(=O)N3CCCC3)cc2[N+](=O)[O-])CCCCC1 |  | -3.48 |  | inactive |
| O=S(=O)(NCC(c1ccco1)N1CCN(c2ccccc2F)CC1)c1ccc2c(c1)OCCO2 (stereo unspecified) |  |  | 23.1 µM (active) |  |
| COc1ccc(-n2c(=S)[nH]c3cc(C(=O)Nc4ccc(F)cc4)ccc3c2=O)c(OC)c1 |  | 32.1 | 16.4 µM (active) |  |
| Cc1cccn2c(=O)c3cc(C(N)=S)c(=N)n(CCCN4CCOCC4)c3nc12 | 11% (inactive) |  |  |  |
| CC(C)NC(=O)c1ccc(OC2CSC2)cc1 | -7.18% (inactive) | 2.39 |  |  |
| CSc1nc(SCC(=O)O)c2c3c(sc2n1)COC(C)(C)C3 | 21.3% (inactive) | 9.24 |  |  |
| NS(=O)(=O)c1ccc(CNC(=O)c2cc(=O)c3cc(Cl)ccc3o2)cc1 | -0.959% (inactive) | -18 |  |  |
| Cc1ccc(N=Nc2c(O)[nH]c3ccc(F)cc23)cc1 |  | 2.25 | 9.2 µM (active) |  |
| CC1CCCCN1S(=O)(=O)c1ccc2c(c1)CCN2C(=O)C1CCC1 (stereo unspecified) | -6.29% (inactive) | 0.0968 |  |  |
| c1ccc(CNc2ccc(CNc3ncn[nH]3)cc2)cc1 | 2.01% (inactive) | 13.8 |  |  |
| CN1/C(=C/c2cccc[n+]2CCO)Sc2ccccc21 | -13.9% (inactive) | 0.676 |  |  |
| CCOc1cc(N2CCOCC2)c(OCC)cc1NC(=O)CSc1n[nH]c(N)n1 | 10.3% (inactive) | 21.7 |  |  |
| Cc1csc(NC(=O)c2ccccc2)n1 | 17.8% (inactive) | 23.7 |  |  |
| O=C(NCc1ccccn1)C1CCN(S(=O)(=O)c2cnc[nH]2)CC1 | -1.49% (inactive) | -2.16 |  |  |
| CCOC(=O)C(C)(C)N(Cc1cccc(C)c1)S(=O)(=O)c1cccc([N+](=O)[O-])c1 | -28.1% (inactive) | -5.11 |  |  |
| CSc1nc(-c2ccc(Cl)cc2)c(C#N)c(=O)[nH]1 |  | -0.138 |  | inactive |
| CCCNc1ccc(S(=O)(=O)N(CC)CC)cn1 | -12.3% (inactive) | 5.83 |  |  |
| Cc1nc(NS(=O)(=O)c2ccccc2)sc1NC(=O)Nc1ccc(Cl)cc1 | 7.91% (inactive) | 3.01 |  |  |
| COC(=O)C1=C(C)N=C2SC(C#N)=C(N)N2C1c1ccc(OC)cc1 (stereo unspecified) |  | -10.8 | 11.6 µM (active) |  |
| N#C/C(=N\Nc1ccc(F)cc1)C(=N)N1CCCCCC1 | -5.17% (inactive) | 0.927 |  |  |

| SMILES | lipid storage change, negative = inhibition | cell number change [%] | Potency | outcome |
| --- | --- | --- | --- | --- |
| COCCn1nnnc1C(c1ccccn1)N1CCN(c2cccc(C)c2C)CC1 (stereo unspecified) | 3.18% (inactive) | 1.34 |  |  |
| CCc1ccc(NC2=CC(=O)CC(C)(C)C2)cc1 |  | -10.8 | 16.4 µM (active) |  |
| COc1ccc2c(c1OC)C(=O)NC(C)=C(C(=O)OC(C)(C)C)C2O (stereo unspecified) |  | 0.147 | 14.6 µM (active) |  |
| O=C(Cn1c(NCCCO)nc2ccccc21)c1ccc(F)cc1 |  | 11.9 |  | inactive |
| COc1ccc(-c2nc(CS(=O)(=O)CC(=O)NCc3cccc(Br)c3)c(C)o2)cc1 |  | 10.1 | 13 µM (active) |  |
| O=C(O)CCCN1C(=O)/C(=C/c2ccncc2)SC1=S | -1.54% (inactive) | -13 |  |  |
| CC(C)CC(=O)NC1(C(F)(F)F)C(=O)Nc2c1c(=O)n(C)c(=O)n2C (stereo unspecified) |  | 2.2 | 3.66 µM (active) |  |
| Cc1ccc(N=Nc2c(O)c3ccccc3[nH]c2=O)c(S(=O)(=O)N(C)C)c1 | 7.55% (inactive) | 7.5 |  |  |
| COc1ccccc1Oc1nc([N+](=O)[O-])nn1CC(N)=O | 22.6% (inactive) | -6.43 |  |  |
| COc1cccc(C(=O)COC(=O)C(C)N2C(=O)c3ccccc3C2=O)c1 (stereo unspecified) | 2.36% (inactive) | 8.05 |  |  |
| COc1ccc(NC(=O)CSc2nncs2)cc1S(N)(=O)=O |  |  |  | inactive |
| Cc1ccnc2nc(C(=O)OCC(=O)N(CC(C)C)C3CCS(=O)(=O)C3)nn12 (stereo unspecified) | 9.53% (inactive) | 2.08 |  |  |
| Cc1ccc(NS(=O)(=O)c2ccc(C(=O)NCc3ccccn3)cc2)cc1 | -21% (inactive) | 0.232 |  |  |
| COc1ccc(N2C(=O)CC(Sc3nc(C)cc(C)n3)C2=O)cc1OC (stereo unspecified) |  | 22 |  | inactive |
| COCCNc1nc(CSc2ccccc2)nc2sc(C)c(C)c12 | 11.7% (inactive) | 2.1 |  |  |
| COc1ccc(C2=CC(=O)C[C@H](c3ccc(F)cc3)C2)cc1OC | -2.63% (inactive) | -2.7 |  |  |
| Cc1cccc(C)c1NC(=S)NCCCN1CCCC1=O |  | -0.836 | 0.461 µM (active) |  |
| CCCCOc1ccc(C(=O)N=c2sccn2C)cc1OC | -21.4% (inactive) | -1.16 |  |  |
| CC(C)(C)c1ccc(/C=C/C(=O)O)s1 | -12.3% (inactive) | 0.873 |  |  |
| CCn1c(C)[n+](CC)c2ccc(C(=O)N(C)c3ccccc3)cc21 | -2.21% (inactive) | 19.5 |  |  |
| Cc1cccc(OCCOCCN2CCOCC2)c1C | 4.65% (inactive) | 8.47 |  |  |
| NC(=O)c1ccc(NC(=O)CSc2nnc(-c3ccccn3)n2N)cc1 |  | 1.07 |  | inactive |
